Results reported in PubChem BioAssay (Tox21).
Values joined by “and” are separate entries in the source; they are usually repeats but may differ in a detail not shown here. Equal entries are not always repeated. Inconclusive results are not listed. A structure can be active in one record and inactive in another. Active and inactive are the calls of the source. Unless noted, the call rests on the fitted dose curve; in most records, active means well fitted curve in the direction sought with a large enough effect in the repeat runs; inconclusive means weak or mixed curves; inactive means no such curve, though single readings can be large; an effect the other way counts as inactive or inconclusive.

Columns and labels:
[1] = A CellTox Green Cytotoxicity Assay to monitor cytotoxicity in HepG2 cells - 0 hour (AID 1224882); further: nearly all actives have a fitted effect of over 35% in size
Summary of the method: (§1)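 First, HepG2 cells (600/well) mixed with reagent were plated; second, after 5 h at 37 C they received compounds via pintool; third, fluorescence was measured at 0 h through 40 h at 8 h intervals.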

[2] = A CellTox Green Cytotoxicity Assay to monitor cytotoxicity in HepG2 cells - 32 hour (AID 1224883); further: nearly all actives have a fitted effect of over 50% in size; further: potency means the concentration at half of the fitted maximal effect
Summary of the method: as §1

[3] = A CellTox Green Cytotoxicity Assay to monitor cytotoxicity in HEK293 cells - 8 hour (AID 1224884); further: nearly all actives have a fitted effect of over 35% in size; further: potency means the concentration at half of the fitted maximal effect
Summary of the method: (§2)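 Dead-cell fluorescence measured kinetically: asymmetric cyanine dye, HEK293, 600 cells/well, 5 h settle, 23 nL cpd/DMSO, 37 C, reads 0–40 h every 8 h.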

[4] = qHTS RealTime-Glo MT Cell Viability Assay in HepG2 cells - 16 hour (AID 1224885); further: nearly all actives have a fitted effect of over 50% in size; further: potency means the concentration at half of the fitted maximal effect
Summary of the method: (§3)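 Real-time, nonlytic viability: 600 HepG2 cells/well mixed with NanoLuc enzyme plus prosubstrate; 5 h settle, compound (DMSO) added by pintool; luminescence monitored over 40 h at 37 C.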

[5] = qHTS RealTime-Glo MT Cell Viability Assay in HEK293 cells - 24 hour (AID 1224886); further: nearly all actives have a fitted effect of over 50% in size; further: potency means the concentration at half of the fitted maximal effect
Summary of the method: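 Cells + reagent dispensed (600 cells/well, HEK293) → 5 h at 37 C/5% CO2 → 23 nL compound in DMSO pinned → 40 h at 37 C → luminescence read at 0, 8, 16, 24, 32, 40 h.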

[6] = A CellTox Green Cytotoxicity Assay to monitor cytotoxicity in HEK293 cells - 16 hour (AID 1224888); further: nearly all actives have a fitted effect of over 35% in size; further: potency means the concentration at half of the fitted maximal effect
Summary of the method: as §2

[7] = qHTS RealTime-Glo MT Cell Viability Assay in HepG2 cells - 0 hour (AID 1224889); further: nearly all actives have a fitted effect of over 50% in size
Summary of the method: as §3

[8] = A CellTox Green Cytotoxicity Assay to monitor cytotoxicity in HepG2 cells - 8 hour (AID 1224890); further: nearly all actives have a fitted effect of over 45% in size; further: potency means the concentration at half of the fitted maximal effect
Summary of the method: as §1

[9] = qHTS assay to identify small molecule antagonists of the estrogen receptor alpha (ER-alpha) signaling pathway using the BG1 cell line in the presence of 0.1 nM 17-beta-estradiol - cell viability counter screen (AID 1259241); further: nearly all actives have a fitted effect of over 40% in size; further: potency means the concentration at half of the fitted maximal effect
Summary of the method: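 Following 5 days in phenol red-free medium with charcoal-stripped serum, VM7Luc4E2 cells received test compounds alongside 0.1 nM 17beta-estradiol (final) at 37C for 22 hr. Live cells were then quantified via protease-substrate fluorescence.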

[10] = qHTS assay to identify small molecule antagonists of the androgen receptor (AR) signaling pathway using the MDA cell line in the presence of 0.5 nM R1881 - cell viability counter screen (AID 1259242); further: nearly all actives have a fitted effect of over 45% in size; further: potency means the concentration at half of the fitted maximal effect
Summary of the method: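 qHTS format. MDA-kb2 (MMTV-luc, AR/GR responsive) + cpd + 0.5 nM R1881 final, 16 hr 37C/0% CO2 → CellTiter-Fluor 30 min → fluorescence intensity.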

[11] = target: Androgen receptor (Homo sapiens) (UniProt P10275); experiment: qHTS assay to identify small molecule antagonists of the androgen receptor (AR) signaling pathway using the MDA cell line in the presence of 0.5 nM R1881 (AID 1259243)
Summary of the method: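 Antagonist mode quantitative HTS in MDA-kb2 MMTV-luciferase cells, agonist R1881 at 0.5 nM final, 16 hr exposure at 37C and 0% CO2, luminescent detection.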

[12] = target: Estrogen receptor (Homo sapiens) (UniProt P03372); experiment: qHTS assay to identify small molecule antagonists of the estrogen receptor alpha (ER-alpha) signaling pathway using the BG1 cell line in the presence of 0.1 nM 17-beta-estradiol (AID 1259244); further: nearly all actives have a fitted effect of over 50% in size; further: potency means the concentration at half of the fitted maximal effect
Summary of the method: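 Reporter is a stably transfected luciferase under four estrogen responsive elements in VM7Luc4E2 cells expressing native full-length ER-alpha; inhibition of 0.1 nM (final) 17beta-estradiol-driven signal over 22 h is read by luminescence.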

[13] = qHTS assay to identify small molecule HDAC inhibitors (AID 1259364);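 further: wild-type HCT-116 cells with endogenous class I/II HDAC activity; top concentration of the series differs between compounds; nearly all actives have a fitted effect of over 45% in size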
Summary of the method: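 Quantitative high-throughput format: overnight-seeded HCT-116 cells got compounds for 2 hr at 37C; HDAC-Glo I/II reagent added, 30 min RT, luminescence measured.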

[14] = qHTS assay to identify small molecule HDAC inhibitors - cell viability counter screen (AID 1259365); further: nearly all actives have a fitted effect of over 50% in size; further: potency means the concentration at half of the fitted maximal effect
Summary of the method: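 HCT-116 wild-type, overnight attachment; 2hr drug exposure, 37C; CellTiter-Glo luminescent ATP readout after 30min RT.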

[15] = qHTS assay to identify small molecule antagonists of the sonic hedgehog signaling (Shh) pathway - cell viability counter screen (AID 1259367); further: nearly all actives have a fitted effect of over 55% in size; further: potency means the concentration at half of the fitted maximal effect
Summary of the method: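 Viability was read by CellTiter-Fluor fluorescence in the same wells, reagent added 23 hr into compound treatment and incubated 1 hr at 37C. The 3T3 Gli1-Luc reporter cells (2,000/well) received conditioned medium after compound and ran 24 hr.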

[16] = qHTS assay to identify small molecule agonists of the sonic hedgehog signaling (Shh) pathway (AID 1259368; calls by dose curve;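 further: NIH/3T3-derived 3T3Gli1-Luc cells carrying a stable Gli1-driven firefly luciferase reporter; series mostly up to about 92 µM; nearly all actives have a fitted effect of over 15% in size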)
Summary of the method: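 Quantitative high-throughput format using a Gli1-driven firefly luciferase reporter line derived from NIH/3T3 cells. After a 24 hr compound treatment at 37 C and 5% CO2, luminescence reported Gli1 response element activity.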

[17] = qHTS assay to identify small molecule antagonists of the sonic hedgehog signaling (Shh) pathway (AID 1259369; calls by dose curve; further: nearly all actives have a fitted effect of over 45% in size; further: potency means the concentration at half of the fitted maximal effect)
Summary of the method: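 Stable Gli1-Luc reporter NIH/3T3 clone; quantitative HTS in stimulated mode with conditioned medium. Luminescence measured after 24hr compound treatment at 37 C.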

[18] = qHTS assay to identify small molecule agonists of the sonic hedgehog signaling (Shh) pathway - cell viability counter screen (AID 1259366); further: nearly all actives have a fitted effect of over 50% in size; further: potency means the concentration at half of the fitted maximal effect
Summary of the method: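 Compounds in DMSO were pin-transferred onto 3T3 Gli1-Luc cells that had settled 4hr; plates then stood 24hr at 37C and 5% CO2. One hour before the end, CellTiter-Fluor was added and fluorescence recorded.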

[19] = qHTS RealTime-Glo MT Cell Viability Assay in HEK293 cells - 8 hour (AID 1224887); further: nearly all actives have a fitted effect of over 50% in size; further: potency means the concentration at half of the fitted maximal effect
Summary of the method: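 600 HEK293 cells per well, dispensed already mixed with RealTime-Glo MT reagents. Compound dosing came 5 h later. The same wells were read for luminescence at 0, 8, 16, 24, 32 and 40 h of exposure at 37 C.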

Measured: Potency

Sequence of Androgen receptor (Homo sapiens) (P10275 whole entry, looked up): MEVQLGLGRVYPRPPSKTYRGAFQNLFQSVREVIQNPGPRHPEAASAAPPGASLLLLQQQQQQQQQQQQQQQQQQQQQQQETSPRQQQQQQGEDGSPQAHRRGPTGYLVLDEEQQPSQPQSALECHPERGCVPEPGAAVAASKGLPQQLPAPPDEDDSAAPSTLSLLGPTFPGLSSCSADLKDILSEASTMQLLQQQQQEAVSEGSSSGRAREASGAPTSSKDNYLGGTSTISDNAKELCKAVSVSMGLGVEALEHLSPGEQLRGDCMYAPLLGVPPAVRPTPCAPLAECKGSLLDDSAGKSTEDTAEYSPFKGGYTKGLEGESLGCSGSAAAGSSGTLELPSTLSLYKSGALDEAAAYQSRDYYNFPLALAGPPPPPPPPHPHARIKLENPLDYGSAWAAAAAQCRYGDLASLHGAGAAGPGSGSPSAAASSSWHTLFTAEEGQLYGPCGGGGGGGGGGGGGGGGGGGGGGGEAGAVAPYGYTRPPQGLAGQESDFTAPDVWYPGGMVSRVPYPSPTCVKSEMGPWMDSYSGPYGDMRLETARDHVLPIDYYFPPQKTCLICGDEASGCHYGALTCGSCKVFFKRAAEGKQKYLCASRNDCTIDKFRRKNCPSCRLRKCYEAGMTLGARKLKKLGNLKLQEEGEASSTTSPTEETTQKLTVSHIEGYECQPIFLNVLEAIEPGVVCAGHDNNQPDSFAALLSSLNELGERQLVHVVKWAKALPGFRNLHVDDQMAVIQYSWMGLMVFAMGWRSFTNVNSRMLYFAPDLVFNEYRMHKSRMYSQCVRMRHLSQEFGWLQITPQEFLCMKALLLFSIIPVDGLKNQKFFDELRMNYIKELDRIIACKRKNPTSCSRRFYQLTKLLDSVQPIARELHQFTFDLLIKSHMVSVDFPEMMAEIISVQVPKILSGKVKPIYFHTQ
Sequence of Estrogen receptor (Homo sapiens) (P03372 whole entry, looked up): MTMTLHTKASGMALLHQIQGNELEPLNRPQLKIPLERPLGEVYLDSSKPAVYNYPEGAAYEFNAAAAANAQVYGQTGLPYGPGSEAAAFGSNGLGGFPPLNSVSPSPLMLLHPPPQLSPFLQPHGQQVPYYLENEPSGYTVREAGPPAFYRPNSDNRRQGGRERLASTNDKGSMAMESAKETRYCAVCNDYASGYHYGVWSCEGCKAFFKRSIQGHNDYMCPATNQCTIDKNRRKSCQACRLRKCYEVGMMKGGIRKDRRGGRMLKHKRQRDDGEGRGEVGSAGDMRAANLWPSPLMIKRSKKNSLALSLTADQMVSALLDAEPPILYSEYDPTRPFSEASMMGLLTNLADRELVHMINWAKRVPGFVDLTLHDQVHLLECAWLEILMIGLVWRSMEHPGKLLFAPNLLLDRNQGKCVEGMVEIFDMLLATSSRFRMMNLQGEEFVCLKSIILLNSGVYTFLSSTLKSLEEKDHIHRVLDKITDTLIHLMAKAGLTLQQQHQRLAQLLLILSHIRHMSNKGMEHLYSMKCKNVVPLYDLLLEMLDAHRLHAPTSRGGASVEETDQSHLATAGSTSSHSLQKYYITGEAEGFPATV

CCOC(=O)CC(=O)CCl
active: [5] 43.6 µM | [11] 30.6 µM
not listed: [18] | [19]
inactive: all other assays above

CN(C)C(=S)S
active: [2] 17.7 µM and 5.45 µM and 11 µM | [5] 11.2 µM and 1.73 µM and 11 µM | [9] 43.3 µM | [18] 12.4 µM and 6.07 µM and 4.86 µM | [15] 7 µM and 4.82 µM and 54.5 µM | [17] 4.95 µM and 962 nM and 3.44 µM
inactive and 15.5 µM (active): [4]
not listed: [10] | [11] | [12] | [19]
inactive: all other assays above

CC(=O)Nc1ccc2c(c1)Cc1ccccc1-2
not listed: [11] | [13] | [19]
inactive: all other assays above

c1ccc2cc3c(cc2c1)-c1cccc2cccc-3c12
active: [11] 3.02 µM
not listed: [9] | [12] | [18] | [19]
inactive: all other assays above

BrCBr
not listed: [11] | [17] | [19]
inactive: all other assays above

O=C1C=CC(=O)c2ccccc21
inactive: [1] | [3] | [6] | [16]
active: [2] 12.3 µM | [4] 19.5 µM | [5] 5.49 µM | [19] 6.16 µM | [8] 15.5 µM | [9] 19.3 µM | [10] 30.6 µM | [11] 19.3 µM | [12] 10.9 µM | [14] 48.6 µM | [18] 12.2 µM | [15] 15.4 µM | [17] 4.33 µM

N#CSCSC#N
inactive: [1] | [3] | [7] | [14] | [16]
active: [2] 39.8 µM and 17.2 µM | [4] 56.2 µM and 19.3 µM | [5] 12.6 µM and 19.3 µM | [19] 22.4 µM and 21.7 µM | [8] 34.3 µM | [9] 70.1 µM | [10] 62.5 µM | [11] 49.6 µM | [18] 11.1 µM and 6.79 µM | [15] 12.5 µM and 13.5 µM | [17] 2.79 µM and 2.41 µM

Oc1ccc(C(=C(Cl)Cl)c2ccc(O)cc2)cc1
active: [5] 38.8 µM | [12] 61 µM
not listed: [8] | [11] | [17] | [19]
inactive: all other assays above

COP(=S)(OC)Oc1cc(Cl)c(Br)cc1Cl
active: [11] 54.5 µM
not listed: [7] | [8] | [12] | [17]
inactive: all other assays above

CC(C)(COCC1CO1)COCC1CO1 (stereo not drawn)
not listed: [11] | [17] | [19]
inactive: all other assays above

CN(C)S(=O)(=O)N(SC(F)(Cl)Cl)c1ccccc1
active: [2] 5.49 µM | [4] 15.5 µM | [5] 4.36 µM | [19] 9.77 µM | [6] 19.5 µM | [18] 6.11 µM | [15] 12.2 µM | [17] 2.17 µM
inactive: [1] | [3] | [8] | [13] | [16]

CC(C)OS(C)(=O)=O
not listed: [8] | [11] | [15] | [19]
inactive: all other assays above

O=c1[nH]c2ccccc2n1C1CCN(CCCC(c2ccc(F)cc2)c2ccc(F)cc2)CC1
active: [2] 24.5 µM | [5] 12.3 µM and 16.9 µM | [19] 15.5 µM | [12] 48.6 µM | [18] 27.3 µM
49 µM (active) and inactive: [4]
54.5 µM (active) and inactive: [10]
not listed: [8] | [9] | [11] | [17]
inactive: all other assays above

CCCCCCCCCCCCCCCCCCn1cc[n+](C)c1
inactive: [1] | [19] | [7] | [13] | [14] | [16]
active: [2] 19.4 µM | [3] 24.4 µM | [4] 43.4 µM | [5] 15.4 µM | [6] 27.4 µM | [10] 34.2 µM | [11] 3.83 µM | [12] 15.3 µM | [18] 30.5 µM | [15] 30.5 µM | [17] 0.0542 µM
